Measured values taken from PubChem BioAssay AID720697 (Broad Institute, 2013).
Entries with a potency or affinity are not part of this list. Records with an inconclusive call do not appear. Calls of active or inactive are those of the source.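 Rule for the calls: active = signal loss with fitted half-maximal concentration at or below twice the top valid tested dose in every test run; inconclusive = runs disagree, flat 30 to 70% signal loss, or poor fit; inactive = all runs flat, opposite direction, or potency beyond limit.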

Experiment: HEK293T cytotoxicity, dose response, cytotoxicity control for miR-122 modulator project, cell-based, inhibitor set, cherry-pick, set 2 (AID 720697);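 note: 0% = median of neutral control wells and -100% = MG132 positive control wells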
Conditions: HEK293T viability, CellTiter-Glo luminescence, 48 h; series mostly up to 26 µM; activity change, negative = cytotoxicity: at the top concentration

Row | SMILES | activity change, negative = cytotoxicity
1 | COCC(=O)Nc1ccc2c(c1)C(=O)N(C)[C@@H]1CC[C@H](CC(=O)NCc3ccccc3F)O[C@H]1CO2 | 89% (inactive)
2 | O=C(Nc1ccccc1)N1CCCCN2[C@@H](CO)[C@H](c3ccc(C4=CCCCC4)cc3)[C@@H]2C1 | -74% (inactive)
3 | Cc1ccc(-c2ccc3c(c2)O[C@H](CN(C)C(=O)CC2CC2)[C@H](C)CN([C@H](C)CO)S3(=O)=O)cc1 | -0.183% (inactive)
4 | CCCNC(=O)N1C[C@@H]2[C@H](c3ccccc31)[C@@H](CO)N2Cc1cc(F)ccc1F | 30.6% [at 23.5 µM] (inactive)
